# From PubChem BioAssay (EPA / NIEHS)
# The source holds several records for some structures; these can differ, active in one and inactive in another. Activity calls are given as the source filed them. How the source made its calls: active means hit-call score of the fitted dose curve at least 0.9, where 1 is the maximum; inactive means score below 0.9.
# Columns and labels:
# [1] = target: Paired box protein Pax-6 (Homo sapiens) (UniProt P26367); test: ATG_Pax6_CIS: Attagene CIS-FACTORIAL HepG2 Assay for human Paired Box 6 (PAX6) (AID 2282956); conditions: HepG2 CIS-FACTORIAL PAX6 reporter transcription, RNA readout; actives raise or lower the signal
# Outline: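 Multiplexed cis-reporter HepG2 system; 24 h treatment; reporter mRNA read by RT-PCR/CE fluorescence; bidirectional fit vs DMSO.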
# [2] = ATG_PXRE_CIS: Attagene CIS-FACTORIAL HepG2 Assay for human Pregnane X Receptor Element (PXRE) (AID 2282957); conditions: HepG2 Attagene CIS-FACTORIAL PXRE reporter, mRNA; actives raise or lower the signal
# Outline: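 Cis-element reporter mRNA in human hepatoma HepG2 cells is measured 24 h post-dosing by RT-PCR, primer-extension labeling and capillary electrophoresis; gain or loss of signal is fitted relative to DMSO.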
# [3] = ATG_PPRE_CIS: Attagene CIS-FACTORIAL HepG2 Assay for human Peroxisome Proliferator-activated Response Element (PPRE) (AID 2282958); conditions: HepG2 PPRE cis-element reporter, Attagene transcription factor profiling; actives raise or lower the signal
# Outline: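 Multiplexed reporter transcription units under cis-regulatory promoters were transfected into HepG2 cells to capture endogenous factor activity. A 24 h incubation preceded RNA isolation and fluorescent RT-PCR fragment analysis.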
# [4] = ATG_RORE_CIS: Attagene CIS-FACTORIAL HepG2 Assay for human RAR-related Orphan Receptor Element (RORE) (AID 2282959); conditions: HepG2 Attagene cis-factorial RORE reporter, mRNA; actives raise or lower the signal
# Outline: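 Fluorescence intensity of reporter-specific cDNA fragments, separated by capillary electrophoresis, gives the signal. Source: HepG2 liver cells transiently transfected with cis-element reporters and exposed 24 h; DMSO-normalized bidirectional fit.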
# [5] = ATG_Sox_CIS: Attagene CIS-FACTORIAL HepG2 Assay for human SRY-box transcription factor (SOX) (AID 2282960); conditions: HepG2 Attagene cis-factorial SOX reporter, mRNA; actives raise or lower the signal
# Outline: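 After 24 h of chemical treatment, transfected HepG2 reporter cells are lysed for total RNA. Transcript levels come from RT-PCR with labelled primer extension and capillary electrophoresis, analysed bidirectionally versus DMSO.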
# [6] = target: Transcription factor Sp1 (Homo sapiens) (UniProt P08047); test: ATG_Sp1_CIS: Attagene CIS-FACTORIAL HepG2 Assay for human Specificity Protein 1 (Sp1) (AID 2282961); conditions: HepG2 Sp1 cis-reporter transcription, actives raise or lower the signal
# Outline: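 Sp1-driven reporter mRNA, read as capillary electrophoresis fluorescence after RT-PCR, in transiently transfected HepG2 cells dosed for 24 h; signal change in either direction relative to DMSO.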
# [7] = ATG_SREBP_CIS: Attagene CIS-FACTORIAL HepG2 Assay for human Sterol Regulatory Element Binding (SREBP) (AID 2282962); conditions: HepG2 Attagene cis-factorial SREBP reporter, mRNA; actives raise or lower the signal
# Outline: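 mRNA induction of transfected cis-promoter reporters in HepG2 cells, 24 h post-dose. Detection: RT-PCR with 6-FAM-labelled products, HpaI digest, capillary electrophoresis. DMSO served as negative control and baseline.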
# [8] = target: Signal transducer and activator of transcription 3 (Homo sapiens) (UniProt P40763); test: ATG_STAT3_CIS: Attagene CIS-FACTORIAL HepG2 Assay for human Signal Transducer and Activator of Transcription 3 (STAT3) (AID 2282963); conditions: HepG2, Attagene cis-factorial STAT3 reporter transcription; actives raise or lower the signal
# Outline: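 Transcript-level reporter assay. HepG2 transient MRTU transfection, 24 h exposure, fluorescence detection after RT-PCR and CE; DMSO baseline.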
# [9] = ATG_TA_CIS: Attagene CIS-FACTORIAL HepG2 Assay for human TA Basal Promoter (AID 2282964); conditions: HepG2 Attagene CIS-factorial TA basal promoter reporter; actives raise or lower the signal
# Outline: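 Background internal-marker endpoint from a 52-component HepG2 cis-reporter panel. Cells treated 24 h; reporter transcripts quantified via RT-PCR and CE fluorescence against DMSO baseline.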
# [10] = ATG_TCF_b_cat_CIS: Attagene CIS-FACTORIAL HepG2 Assay for human T-Cell-Factor with beta-catenin (TCF/b-cat) (AID 2282965); conditions: HepG2 TCF/beta-catenin cis-reporter transcription, actives raise or lower the signal
# Outline: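 HepG2 cells transiently transfected with multiple cis-promoter-regulated reporter transcription units, so endogenous transcription factor activity is measured. Reporter mRNA read 24 hours after dosing by RT-PCR, fluorescent labelling and capillary electrophoresis; bidirectional fitting against DMSO.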
# Signal transducer and activator of transcription 3 (Homo sapiens), sequence (P40763 whole entry, looked up): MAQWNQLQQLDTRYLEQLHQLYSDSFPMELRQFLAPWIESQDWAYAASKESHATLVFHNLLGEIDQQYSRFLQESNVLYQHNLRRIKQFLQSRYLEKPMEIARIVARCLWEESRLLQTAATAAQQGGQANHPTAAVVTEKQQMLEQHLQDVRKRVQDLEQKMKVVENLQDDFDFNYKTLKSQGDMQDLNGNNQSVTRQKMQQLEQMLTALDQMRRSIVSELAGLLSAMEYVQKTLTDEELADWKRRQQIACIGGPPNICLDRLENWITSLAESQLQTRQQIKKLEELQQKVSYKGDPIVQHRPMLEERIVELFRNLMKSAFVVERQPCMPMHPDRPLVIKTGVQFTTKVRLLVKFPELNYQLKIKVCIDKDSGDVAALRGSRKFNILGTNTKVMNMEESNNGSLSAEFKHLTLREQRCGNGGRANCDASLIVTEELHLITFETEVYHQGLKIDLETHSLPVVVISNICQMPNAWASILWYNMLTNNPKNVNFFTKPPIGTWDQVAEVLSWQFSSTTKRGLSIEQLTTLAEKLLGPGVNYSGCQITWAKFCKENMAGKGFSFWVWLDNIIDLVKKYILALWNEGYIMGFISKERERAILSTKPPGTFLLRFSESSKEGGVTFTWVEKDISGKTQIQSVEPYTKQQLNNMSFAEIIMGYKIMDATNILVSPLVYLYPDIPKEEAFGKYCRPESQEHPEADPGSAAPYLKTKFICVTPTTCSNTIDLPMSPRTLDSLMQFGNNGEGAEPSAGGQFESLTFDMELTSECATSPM
# Transcription factor Sp1 (Homo sapiens), sequence (P08047 whole entry, looked up): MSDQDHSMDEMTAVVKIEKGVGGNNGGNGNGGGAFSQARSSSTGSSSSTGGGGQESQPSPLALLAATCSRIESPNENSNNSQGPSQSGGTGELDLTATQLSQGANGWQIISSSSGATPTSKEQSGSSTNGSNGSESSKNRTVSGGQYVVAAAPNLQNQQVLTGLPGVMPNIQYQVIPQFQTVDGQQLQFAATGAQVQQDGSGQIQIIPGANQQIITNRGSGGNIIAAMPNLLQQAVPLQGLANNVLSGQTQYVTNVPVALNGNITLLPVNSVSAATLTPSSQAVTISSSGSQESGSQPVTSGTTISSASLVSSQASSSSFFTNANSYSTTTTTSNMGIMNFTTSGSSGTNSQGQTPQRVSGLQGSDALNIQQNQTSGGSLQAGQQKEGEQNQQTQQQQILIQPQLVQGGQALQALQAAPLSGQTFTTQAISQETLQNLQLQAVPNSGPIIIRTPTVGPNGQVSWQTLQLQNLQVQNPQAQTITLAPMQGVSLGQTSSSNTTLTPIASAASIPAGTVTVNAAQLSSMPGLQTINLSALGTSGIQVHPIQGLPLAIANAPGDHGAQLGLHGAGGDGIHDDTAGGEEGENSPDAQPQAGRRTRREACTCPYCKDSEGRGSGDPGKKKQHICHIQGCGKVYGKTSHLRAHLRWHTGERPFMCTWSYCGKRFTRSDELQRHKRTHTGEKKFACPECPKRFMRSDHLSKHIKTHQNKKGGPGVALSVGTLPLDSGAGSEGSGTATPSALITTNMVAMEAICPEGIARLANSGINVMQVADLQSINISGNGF
# Paired box protein Pax-6 (Homo sapiens), sequence (P26367 whole entry, looked up): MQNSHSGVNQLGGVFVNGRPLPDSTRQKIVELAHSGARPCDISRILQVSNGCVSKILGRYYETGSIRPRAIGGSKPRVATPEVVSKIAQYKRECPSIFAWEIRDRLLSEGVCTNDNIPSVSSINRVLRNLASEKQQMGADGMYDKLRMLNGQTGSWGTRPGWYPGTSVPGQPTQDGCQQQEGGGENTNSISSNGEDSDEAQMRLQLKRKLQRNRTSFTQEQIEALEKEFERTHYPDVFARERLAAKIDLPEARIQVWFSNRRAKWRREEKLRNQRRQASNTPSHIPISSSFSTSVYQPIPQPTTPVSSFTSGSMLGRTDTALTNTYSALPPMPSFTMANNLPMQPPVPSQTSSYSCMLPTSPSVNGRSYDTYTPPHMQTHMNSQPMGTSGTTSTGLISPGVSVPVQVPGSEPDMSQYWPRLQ
Structure (SMILES),outcome [1],outcome [2],outcome [3],outcome [4],outcome [5],outcome [6],outcome [7],outcome [8],outcome [9],outcome [10],AC50 [2],AC50 [3],AC50 [10],AC50 [5],AC50 [6],AC50 [7],AC50 [1]
COS(C)(=O)=O,inactive,inactive,inactive,inactive,inactive,inactive,inactive,inactive,inactive,inactive,–,–,–,–,–,–,–
CNC(C)=O,inactive,–,inactive,inactive,inactive,inactive,inactive,inactive,inactive,inactive,26.1 µM (active),–,–,–,–,–,–
CCc1ccc(O)c(C(C)(C)C)c1,inactive,–,–,inactive,inactive,inactive,inactive,inactive,inactive,inactive,15.9 µM (active),42 µM (active),–,–,–,–,–
CCCc1ccccc1,inactive,inactive,inactive,inactive,inactive,inactive,–,inactive,inactive,inactive,–,–,–,–,–,–,–
FC(F)C(F)(F)COCC1CO1 (stereo unspecified),inactive,inactive,inactive,inactive,inactive,inactive,–,inactive,inactive,inactive,–,–,–,–,–,–,–
CC[C@H](C)C(=O)O[C@H]1C[C@H](O)C=C2C=C[C@H](C)[C@H](CC[C@@H](O)C[C@@H](O)CC(=O)O)[C@H]21,inactive,–,inactive,inactive,inactive,inactive,–,inactive,inactive,inactive,48.1 µM (active),–,–,–,–,–,–
C[C@@H](Oc1ccc(CNC(=O)c2cccnc2Oc2ccc3c(c2)OCO3)c(F)c1)C(=O)O,inactive,inactive,inactive,inactive,inactive,inactive,–,inactive,inactive,inactive,–,–,–,–,–,–,–
O=C(Cl)C(F)(F)C(F)(F)C(F)(F)C(=O)Cl,inactive,inactive,inactive,inactive,inactive,inactive,inactive,inactive,inactive,inactive,–,–,–,–,–,–,–
CC(C)CCCCCCOC(=O)C1CCCCC1C(=O)OCCCCCCC(C)C (stereo unspecified),inactive,–,inactive,inactive,inactive,inactive,–,inactive,inactive,inactive,1.17 µM (active),–,–,–,–,–,–
CCCCCCCC/C=C\CCCCCCCC(=O)OC[C@@H](O)[C@H]1OC[C@H](O)[C@H]1O,inactive,–,inactive,inactive,inactive,inactive,inactive,inactive,inactive,inactive,71.7 µM (active),–,–,–,–,–,–
CCCCCOC(C)=O,inactive,inactive,inactive,inactive,inactive,inactive,inactive,inactive,inactive,inactive,–,–,–,–,–,–,–
CCCCCCCC1CCC(=O)O1 (stereo unspecified),inactive,inactive,inactive,inactive,inactive,inactive,inactive,inactive,inactive,inactive,–,–,–,–,–,–,–
CCCCOC(=O)c1ccccc1,inactive,inactive,inactive,inactive,inactive,inactive,inactive,inactive,inactive,inactive,–,–,–,–,–,–,–
C[Si](C)(C)C(F)(F)C(F)(F)C(F)(F)F,inactive,inactive,inactive,inactive,inactive,inactive,inactive,inactive,inactive,inactive,–,–,–,–,–,–,–
c1ccc2ncccc2c1,inactive,inactive,inactive,inactive,inactive,inactive,inactive,inactive,inactive,inactive,–,–,–,–,–,–,–
O=C1CN(N=Cc2ccc([N+](=O)[O-])o2)C(=O)N1,inactive,inactive,inactive,inactive,inactive,inactive,inactive,inactive,inactive,–,–,–,21.4 µM (active),–,–,–,–
NC(N)=O,inactive,inactive,inactive,inactive,inactive,inactive,inactive,inactive,inactive,inactive,–,–,–,–,–,–,–
O=S1(=O)CCCO1,inactive,inactive,inactive,inactive,inactive,inactive,inactive,inactive,inactive,inactive,–,–,–,–,–,–,–
c1ccc2cc3ccccc3cc2c1,inactive,inactive,inactive,inactive,inactive,inactive,inactive,inactive,inactive,inactive,–,–,–,–,–,–,–
NNC(=O)c1ccncc1,inactive,inactive,inactive,inactive,inactive,inactive,inactive,inactive,inactive,inactive,–,–,–,–,–,–,–

Structure (SMILES),outcome [1],outcome [2],outcome [3],outcome [4],outcome [5],outcome [6],outcome [7],outcome [8],outcome [9],outcome [10],AC50 [2],AC50 [3],AC50 [10],AC50 [5],AC50 [6],AC50 [7],AC50 [1]
C[C@]12C=CC(=O)C=C1CC[C@H]1[C@@H]3C[C@@H](O)[C@](O)(C(=O)CO)[C@@]3(C)C[C@H](O)[C@@]12F,inactive,inactive,inactive,inactive,inactive,inactive,–,inactive,inactive,inactive,–,–,–,–,–,–,–
O=C(O)c1cccc(C(=O)O)c1,inactive,inactive,inactive,inactive,inactive,inactive,inactive,inactive,inactive,inactive,–,–,–,–,–,–,–
Cn1cc[nH]c1=S,inactive,inactive,inactive,inactive,inactive,inactive,–,inactive,inactive,inactive,–,–,–,–,–,–,–
FC(F)(F)C(F)(F)C(F)(F)C(F)(F)C(F)(F)C(F)(F)I,inactive,inactive,inactive,inactive,inactive,inactive,inactive,inactive,inactive,inactive,–,–,–,–,–,–,–
Nc1ccn([C@@H]2O[C@H](CO)[C@@H](O)[C@@H]2O)c(=O)n1,inactive,inactive,inactive,inactive,inactive,inactive,inactive,inactive,inactive,inactive,–,–,–,–,–,–,–
CCCCCCCCCC,inactive,inactive,inactive,inactive,inactive,inactive,inactive,inactive,inactive,inactive,–,–,–,–,–,–,–
Cc1ccc(S(=O)(=O)NC(=O)NN2CCCCCC2)cc1,inactive,inactive,inactive,inactive,inactive,inactive,inactive,inactive,inactive,inactive,–,–,–,–,–,–,–
CCCCCCOC(=O)CC(CC(=O)OCCCCCC)(OC(=O)CCC)C(=O)OCCCCCC,inactive,–,inactive,inactive,inactive,inactive,inactive,inactive,inactive,inactive,0.922 µM (active),–,–,–,–,–,–
OCCC(F)(F)C(F)(F)C(F)(F)C(F)(F)F,–,inactive,inactive,inactive,inactive,inactive,inactive,inactive,inactive,inactive,–,–,–,–,–,–,–
CCOC(N)=O,inactive,inactive,–,inactive,inactive,inactive,inactive,inactive,inactive,inactive,–,–,–,–,–,–,–
CCCCCCCCCCCCCCCCOS(=O)(=O)O,inactive,inactive,–,inactive,inactive,inactive,inactive,inactive,inactive,–,–,–,25.7 µM (active),–,–,–,–
CCCCCCCCN(C)C,inactive,inactive,–,inactive,inactive,inactive,inactive,inactive,inactive,inactive,–,–,–,–,–,–,–
O=C(N[C@H](CO)[C@H](O)c1ccc([N+](=O)[O-])cc1)C(Cl)Cl,–,inactive,inactive,inactive,inactive,inactive,–,inactive,inactive,inactive,69.7 µM (active) [middle of 4 runs],–,–,–,–,–,–
CCN(CC)C(=S)SSC(=S)N(CC)CC,–,–,inactive,inactive,–,–,–,inactive,inactive,–,161 µM (active),–,118 µM (active),100 µM (active),150 µM (active),157 µM (active),–
CCn1nc(C)c2c1C(=O)NCC(c1ccc(O)cc1)=N2,inactive,inactive,inactive,–,inactive,inactive,–,inactive,inactive,inactive,–,–,–,–,–,2.82 µM (active),–
O=C(O)c1cccc(C[C@@H]2COc3ccc(OCc4nc5cc(F)ccc5s4)cc3[C@@H]2O)c1,–,inactive,–,inactive,inactive,inactive,inactive,inactive,inactive,–,–,–,37.8 µM (active),–,–,–,135 µM (active)
CCCCC(CC)C(=O)OCCOCCOCCOC(=O)C(CC)CCCC (stereo unspecified),–,–,inactive,inactive,inactive,inactive,inactive,inactive,inactive,inactive,27.5 µM (active),–,–,–,–,–,–
CC(C)C(=O)Nc1ccc([N+](=O)[O-])c(C(F)(F)F)c1,inactive,–,–,inactive,inactive,inactive,–,inactive,inactive,inactive,2.87 µM (active),–,–,–,–,–,–
O=C(O)CO,inactive,inactive,inactive,inactive,inactive,inactive,–,inactive,inactive,inactive,–,–,–,–,–,–,–
